Experiment [1] in a line: qHTS assay to identify small molecule antagonists of the estrogen related receptor (ERR) signaling pathway - cell viability counter screen (AID 1224818). Also: series mostly up to about 46 µM. Put shortly: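 ERR cells, 2,000/well; 6 h settle at 37 C/5% CO2; compound pin transfer (DMSO); 17.5 h at 37 C; CellTiter-Fluor, 30 min, fluorescence read.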
On the technique in general: Quantitative high-throughput screening tests each substance at several concentrations.

The nature of experiment [2]: qHTS assay to identify small molecule antagonists of the estrogen related receptor (ERR) signaling pathway (AID 1224819; also: nearly all actives have a fitted effect of over 50% in size; also: potency is read from the fitted curve at half-maximal effect). Put shortly: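 qHTS in ERR cells, 2,000/well, 1536 format. Cpd (DMSO) added after 6 h settle, 18 h 37 C. One-Glo luminescence, 30 min RT.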
A short description of experiment [3]: qHTS assay to identify small molecule agonists of the estrogen related receptor (ERR) signaling pathway (AID 1224820). Put shortly:
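After 6 h plating (2,000 cells/well) and 18 h compound treatment at 37 C, ERR cells were lysed with One-Glo and luminescence read after 30 min at room temperature.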

For experiment [4], the system named is estrogen-related receptor alpha (ERRalpha) with PGC-1alpha coactivator, human. The experiment can be described thus: qHTS assay to identify small molecule antagonists of the estrogen related receptor signaling pathway with the pleiotropic PPARgamma coactivator (PGC) (AID 1224821; calls by dose curve; also: nearly all actives have a fitted effect of over 50% in size; also: potency is read from the fitted curve at half-maximal effect). In short, it runs like this: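 Luminescence from One-Glo luciferase reagent (30 min, room temperature) measured after 18 h compound treatment at 37 °C. Cells carry the PGC/ERR reporter and were seeded 6 h prior to dosing.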

The nature of experiment [5]: qHTS assay to identify small molecule antagonists of the estrogen related receptor signaling pathway with the pleiotropic PPARgamma coactivator (PGC) cell viability counter screen (AID 1224822; also: potency is read from the fitted curve at half-maximal effect). In short, it runs like this: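 Multiplexed viability counter screen run in PGC/ERR cells treated with compounds for 17.5 h at 37 C; live-cell protease signal measured by CellTiter-Fluor fluorescence.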

Records with an inconclusive call do not appear. The source made the active and inactive calls. Unless noted, calls follow the shape of the dose curve; as a rule, active = well fitted curve in the direction sought with a large enough effect in the repeat runs; inconclusive = weak or mixed curves; inactive = no such curve, though single readings can be large; an effect the other way counts as inactive or inconclusive.

For the compound `C[C@H](N)Cc1cccc(C(F)(F)F)c1`, the Potency entry in experiment [1], in experiment [2], in experiment [3], in experiment [4] and in experiment [5] was “inactive” in each case.

Take `NC(CP(=O)(O)O)C(=O)O` (stereo not given): the Potency result in experiment [1], in experiment [2], in experiment [3], in experiment [4] and in experiment [5] was “inactive” in each case.

As for `Cc1[nH]c2ccc(O)cc2c1CCN`, the Potency entry in experiment [1], in experiment [2], in experiment [3], in experiment [4] and in experiment [5] was “inactive” in each case.

Turning to `CC(C)(O)[C@@H]1[C@H]2OC(=O)[C@@H]1[C@]1(O)C[C@H]3O[C@]34C(=O)O[C@H]2[C@]14C` (tested in a mixture with another compound), the Potency entry in experiment [1], in experiment [2], in experiment [3], in experiment [4] and in experiment [5] was “inactive” in each case.

`O=C(O)[C@@H]1CCN1`: the Potency result in experiment [1], in experiment [2], in experiment [3], in experiment [4] and in experiment [5] was “inactive” each time.

Take `NC(=NCCC[C@H](N)C(=O)O)N[N+](=O)[O-]`: the Potency entry in experiment [1], in experiment [2], in experiment [3], in experiment [4] and in experiment [5] was “inactive” each time.

In the case of `C[N+]1(C)CCN(c2ccccc2)CC1`, the Potency result in experiment [1], in experiment [2], in experiment [3], in experiment [4] and in experiment [5] was “inactive” in each case.

In the case of `N[C@@H](Cn1oc(=O)[nH]c1=O)C(=O)O`, the Potency result in experiment [1], in experiment [2], in experiment [3], in experiment [4] and in experiment [5] was “inactive” each time.

`C=CCN1C[C@@H](C)N([C@H](c2ccc(C(=O)N(CC)CC)cc2)c2cccc(OC)c2)C[C@@H]1C`: the Potency result in experiment [1], in experiment [3], in experiment [4] and in experiment [5] was “inactive” throughout. Also, the Potency in experiment [2] is 26.6 µM (active).

For `CCCN1CCO[C@@H]2c3cc(O)ccc3OC[C@H]21`, the Potency result in experiment [1], in experiment [2], in experiment [3], in experiment [4] and in experiment [5] was “inactive” each time.

Take `CCCN(CCC)[C@@H]1CCc2cccc(O)c2C1`: the Potency result in experiment [1], in experiment [2], in experiment [3], in experiment [4] and in experiment [5] was “inactive” in each case.

With `O=C1CCCN1CC#CCN1CCCC1`, the Potency result in experiment [1], in experiment [2], in experiment [3], in experiment [4] and in experiment [5] was “inactive” throughout.

As to `CN1C2CCC1CC(OC(c1ccccc1)c1ccccc1N)C2` (stereo not given), the Potency result in experiment [1], in experiment [2], in experiment [3], in experiment [4] and in experiment [5] was “inactive” in each case.

Turning to `NCC(O)c1cc(O)c(O)cc1F` (stereo not given), the Potency entry in experiment [1], in experiment [2], in experiment [3], in experiment [4] and in experiment [5] was “inactive” throughout.

Turning to `OCc1cnc[nH]1`, the Potency entry in experiment [1], in experiment [2], in experiment [3], in experiment [4] and in experiment [5] was “inactive” each time.

For the compound `NC(N)=NOCCC(N)C(=O)O` (stereo not given), the Potency result in experiment [1], in experiment [2], in experiment [3], in experiment [4] and in experiment [5] was “inactive” throughout.

As for `C=CCN1CCC23c4c5ccc(O)c4O[C@H]2C(=O)CC[C@@]3(O)C1C5` (stereo not given in full), the Potency result in experiment [1], in experiment [2], in experiment [3], in experiment [4] and in experiment [5] was “inactive” in each case.

Regarding `NCCc1ccc(S(=O)(=O)F)cc1`, the Potency entry in experiment [1], in experiment [2], in experiment [3], in experiment [4] and in experiment [5] was “inactive” each time.

Take `Clc1ccc(N2CC3CCC(C2)N3)nn1`: the Potency result in experiment [1], in experiment [2], in experiment [3], in experiment [4] and in experiment [5] was “inactive” throughout.

As for `OC1CCCCC1N1CCC(c2ccccc2)CC1` (stereo not given), the Potency result in experiment [1], in experiment [2], in experiment [3], in experiment [4] and in experiment [5] was “inactive” in each case.

Consider `CCCN(CCC)[C@@H]1CCc2ccc(O)cc2C1`, for which the Potency result in experiment [1], in experiment [2], in experiment [3], in experiment [4] and in experiment [5] was “inactive” each time.

For `CCCN(CCC)CCc1ccc(O)c(O)c1`, the Potency result in experiment [1], in experiment [2], in experiment [3], in experiment [4] and in experiment [5] was “inactive” throughout.

With `NCCc1c[nH]c2ccccc12`, the Potency result in experiment [1], in experiment [2], in experiment [3], in experiment [4] and in experiment [5] was “inactive” throughout.

Regarding `COc1ccc2c(c1O)-c1cccc3c1[C@@H](C2)N(C)CC3`, the Potency entry in experiment [1], in experiment [2], in experiment [3], in experiment [4] and in experiment [5] was “inactive” each time.

Consider `CC1=NN=C(c2ccc(N)cc2)c2cc3c(cc2C1)OCO3`, for which the Potency entry in experiment [1], in experiment [2], in experiment [3], in experiment [4] and in experiment [5] was “inactive” throughout.

For `N=C(N)c1ccc(CS(=O)(=O)F)cc1`, the Potency entry in experiment [1], in experiment [2], in experiment [3], in experiment [4] and in experiment [5] was “inactive” throughout.

Take `CC(C)(C)OC(=O)NC1[C@H]2CNC[C@@H]12` (stereo not given in full): the Potency result in experiment [1], in experiment [2] and in experiment [3] was “inactive” in each case. The Potency in experiment [4] was 15.5 µM (active); in experiment [5], 20.3 µM (active).

The values above are taken from PubChem BioAssay (Tox21).
